Source: PubChem BioAssay AID1508600 (Functional Genomics Laboratory (NCATS/FGL), 2020)
Out of some 53,000 sequences screened, about 3,700 (7%) were called active.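 How the source made its calls: active means gene knockdowns whose robust z-score for IL-1 alpha signal is at least 2 or at most -2, so actives lie on both sides; inactive means the rest.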 Shown is part of a subset that was picked to be rich in actives.

Test: Components of the Cytosolic LPS Sensing Pathway: Gene Identification via Genome-wide siRNA Screen;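 further: robust z of the log signal after scaling to non-targeting control siRNA wells of the plate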
Settings: RAW264.7 macrophages, IL-1a HTRF, actives lie on both sides, screened at 100 nM (by protocol), cells primed 5 h with Pam3CSK4 first
Procedure, shortened: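 Three distinct siRNAs per gene were tested singly at 100 nM in RAW264.7 macrophages. Following Pam3CSK4 priming and 24 hour LipidA transfection, IL-1a secretion was read by HTRF.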

z-score, active:
GGUGUAAGAGCUUUGGCCUTT against Gm5420 2.35, UUCACUGUAAGAAUUGUCUTT against Vmn1r93 -2.11, GGCAGUUCAAAAGACCACATT against Zcchc7 2.38, GGAACACAAAAGCAAAGAUTT against Prpf38b 2.2, GGCAACACUGUGGCUAAGUTT against Ankrd13d 2.74, CCAUCCUCCUACUCGUUAGTT against Vmn1r233 2.03, GAGAGAGGGAAUUUGCUCCTT against Pcdhb8 2.6, CCUGCUAUACAUUGAACCCTT against Lhcgr 2.52, GGAACUGCCUGAAAAAAUGTT against Dcn -2.76, GGAGAGACUCAGGAGUUUUTT against Rnd2 2.74, CCCAGAUACCUGGAAAACGTT against Fam189a1 -2.17, GGAAAUGCCAUCGUCAUUUTT against Gpr1 2.66, GGCUUUGAGCAUGUUUUCATT against Hspb7 7.14, GCCUUCUUAAGCUCUGAGCTT against Dhrs13 -2.97, CCUCAUGCAGCUCAAUCUATT against Prelp -2.41, GGAGAGGUCAGAUAGAAAUTT against Zbtb41 -2.29, CGGGUUUAGGAGCAACCUUTT against Zdhhc4 -3.02, CCGUUGGAGUCCAACCUAUTT against Ube2a 2.2

z-score, inactive:
GGCCUCUGAGGACAAGUUUTT against Als2cl 0.0383, CCAUGAAUAGCAUCUUUGCTT against Adamtsl2 -0.25, GGAUGAUAAAGACAAAGUATT against Ppm1g -0.921, GCUCCAAAUUAAAUUUUGCTT against Irf9 0.768, GGUCUCUGUCUCCAAGAAATT against Fam53c -1.69, GGCUUGCUGAUUAAAGAUGTT against Strbp -0.544, GCAUCCUUCUGAGUUGAUGTT against Tollip -1.02, GCAAAGCCUUACCAUGUAATT against Ighg 1.33, GGCCUUUUUUCUAUAUCUATT against Galnt3 -0.637, GGCACUCUUGUUGAAAUUCTT against H6pd 0.756, GCCAGACUGAGCUACAAAATT against Gm9732 -1.3, GCCCGCACAAUCGUACUUUTT against Ccl28 -1.2, GGUUCUUUUAUGGAUGACATT against Prkaa2 -0.964, GGAAUAUCAGCCAUAAGUUTT against Cplx4 1.78, GCUCAUCGUGUUUUCAACCTT against Cbr3 -0.034, GGUUAUGCAUUACUCUCUUTT against Prkdc 0.0207, GCUGAGUUCAUUGCAAUGCTT against Cyp4a12b 0.274, GGAAACAACCCAAAGAAUCTT against Slc12a8 -0.343, CGUUAGUCUGUGAAUGCACTT against Emc10 -0.442, GGAUAACUAUAUUCCAGUGTT against Rhobtb3 0.885, GGGAGGAAAUUAAAUUUCATT against Hif1an -0.223, GGAGUUUGAACAUAUGAAGTT against Rcn1 -0.417, GGUUUUACCGAUGAUGCAUTT against Pcdhb20 -0.624, CGAAGGUCUGUUCGAGAACTT against Morn4 0.668, GGGACACUAGAAGUAGGGATT against Pramel4 0.299, GGUAUUUUUUUCUCAGCCATT against Dhdh -0.937, GGUGGAGCAGAUGAAGAACTT against Hspbp1 0.447, CCCUGUGAAAGUGUCAUAUTT against Pigq 1.28, GGCAUAUUGUUUCAUUUUGTT against Rlbp1 -1.19, AUGCCUAUACAAUUCUGUGTT against Olfr1167 0.0339, GGAGAGUCAAGUCUUUUCUTT against Dnal4 0.0546, GGGAAGGAAGAAUUUAUUUTT against 6430571L13Rik 1.24, CGCAUUUUCUCUCGAGCUUTT against Slc25a30 -0.34, GGGUGAUUUCUAUUCACUATT against Pam -0.633, GCCUUAAUACUCACCAGGGTT against Zscan2 0.702, CGUACAUCAGAAUGUUAAUTT against Fkbp4 1.46, CCUCUGCGCAAUUUAGAGATT against Npb 1.1, GGCCGAAUUGUGUCUUGGUTT against Dnmt3a -1.71, GGUGAAUGUAGUGUUAAAATT against Cyrib -0.204, GGACAAUGAUUUUCUGAUUTT against Sv2b 0.962, CCUCCGGAGUAUAAACAAUTT against Nr1i3 0.21, CGGGAGUAUCUGCUUCAGUTT against Ndufb4 0.336, GGGACUACCAUUUGUUAAUTT against Tktl1 0.751, GCAAUAGUGAGCACGCCAGTT against Col18a1 0.307, CCUCAUGCUAGCCUCAUGATT against Actg1 -0.214, GGAUCAAUUGGCACUAGACTT against Zfp787 -1.31, GGUGUCAUCCCUGAAAGAGTT against Tert 0.0314, GGUAAAGAUCCAGUGCCGCTT against Tbc1d10c -1.02, GGUGCUCAAUAAAUGUAAATT against Cd151 -1.26, GGUGCUAUGUGCGUUUGAUTT against 9830107B12Rik 1.97, GCCUGACGGCACGUAUGUATT against Acox1 0.527, GGCACUUCAACAGCAGUUATT against Cep295 -1.27, GGGCACACAUAUGACCGUUTT against Rrad 0.261, GCGAUUGGCAGAUUGCUACTT against Tmem47 1.01, GCUGAGACAUGUGGAGUAUTT against 4931429L15Rik 0.426, GCGACAGAGGAAGCUUGUUTT against Mak16 0.634, GGCUUACUUCAUUUCAGUUTT against Zfp526 0.0808, GGGCAUGCUGCUUAUUGUGTT against Slc5a4b -0.8, GGCCGCCCUAAAAAGAAGCTT against Olfr95 1.29, CCGUGAAAAAAUUAAACAGTT against Slk 0.338, GGAUCAACCACAUCAGCUCTT against Hrh2 -0.838, GUUCUCAAGUAUCCCAGGCTT against 1110006O24Rik -0.661, GGUAGUUAAUCAGUGUAAATT against Rps6kb1 1.1, GGAACACUGGGAACGUAUCTT against Ifnk 0.00139, CCUCGUUAUCCUCAUGGGATT against Alppl2 0.649, CCCUAUUUGUCAACGAUUATT against Lrrc24 -0.662, CGCAGAGAGUAGAAAAUUGTT against Pdia5 -0.428, GGCGGACGUGAAGAACUUGTT against Letmd1 1.28, GCAACAAGUCUGGAGACAATT against Pebp1 -0.595, GGCAGUGCCAAUGAACAAGTT against Elob 0.591, GUCUUUGGAAAUCUACUCATT against Olfr1189 -1.21, GGUUGUUCGUGGACACUACTT against Rpl26 -0.404, GGUGAAUAAAGACCGAGGUTT against Anks6 -1.58, GGGAUAGUGUAAGUUAGUUTT against Dppa4 -0.0875, GCUUCAUCGAACAAGUCGCTT against Pcbd1 0.715, GCACAAUUAUGAGAGUGCATT against Grin1 -0.91, GGUAAUAACCCUUAAUAAGTT against Akirin2 0.572, GCACGAAUGCCUUUUUAGATT against Mphosph8 0.32, GGGACUAUUCCUCCAGAGUTT against Cast -0.439, GCAACACAUUUGAACCACUTT against Usp15 -1.79, GGGUAUUAAGCAGGGAUCGTT against 1810009A15Rik 1.11, GGUCUUCCAAGGUCAGAAGTT against Cyp2d10 1.5, CGGUGCACAACGUACCAAUTT against Srxn1 -0.0189, GCAACGAGGUACUGUUUUATT against Rab7b 0.626, GCUAUCCAGAUUGGUGUUATT against Tatdn1 1.7, GGCUCCACACGAUUGUUAGTT against Gne -0.0134, GGACUGGUUCAUCCUUGUGTT against G6pc 0.922, CCCUUUAUUAUUCCACUGUTT against Olfr530 -1.12, GCGAUUCUGUUGUUAGCUUTT against Rln1 0.134
